Screens: PubChem, several laboratories
In the library only some 2.2% were active in any assay of this set; here they are far more common.
p-CIP stab down: p/CIP-EGFP fusion destabilizers, primary screen, fluorescence, F442A cells; Q05BA5; 16 h; decrease of EGFP signal, % at 10 µM; 0.01% of 290,000 active; AID 1984, 2009;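 active = EGFP signal decrease of at least 30% at 10 µM or well 3 SD below plate mean, unless failing retest; inactive = the rest, including hits failing retest or dose response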
PvdQ acylase: P. aeruginosa PvdQ acylase inhibitors, primary screen, biochemical, fluorescence, plate reader and imaging, single point; PvdQ acylase [Pseudomonas aeruginosa LESB58]; inhibition, % at 10 µM; 0.063% of 340,000 active; purified PvdQ acylase; in the data active = inhibition above about 30%, passing the limit was not always enough;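 note: 0% = vehicle neutral wells and 100% = reference inhibitor wells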
SUMO Mot1 rescue: yeast Mot1-301 growth rescue at high temperature, primary screen, SUMOylation pathway inhibitor project, S. cerevisiae, ATP luminescence, 38.5C. 1% of 320,000 active. S. cerevisiae Mot1-301 growth rescue; percent above DMSO median, 100 means doubled. AID 2716, 2010. growth rescue, % at 18.8 µM;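 active = every valid replicate shows activation above 250% relative to neutral control wells; inactive = the rest, any valid replicate at or below 250%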;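 note: OY570 slx delta 5 strain wells were the positive control but not used for scaling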
HDAC3 inhib: HDAC3 deacetylase inhibitors, primary screen, biochemical, fluorescence, cell-free homogeneous | 0.15% of 320,000 active | Histone deacetylase 3 (Homo sapiens), O15379 | inhibition, % at 8.3 µM | recombinant HDAC3, fluorogenic peptide/trypsin coupled; in the data active = inhibition above about 26%, passing the limit was not always enough
JMJD2C inh: inhibitors of GASC-1 histone demethylase, primary screen, biochemical, fluorescence, DELFIA europium; GST-JMJD2C(1-420) H3K9me3 demethylation; inhibition, % at 2.35 µM; AID 2099, 2009; 0.069% of 330,000 active;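 active = more than half of a compound's replicate wells show inhibition beyond 50%, single wells judged on their own value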;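 note: signal counts dimethyl H3K9 product captured on neutravidin plate; 0% = median of DMSO wells and 100% = 0.3 times that DMSO median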
PHOSPHO1 block: PubChem AID 1565; recombinant PHOSPHO1, absorbance phosphatase assay; inhibition, % at 13.3 µM; 1.1% of 290,000 active; in the data active = inhibition above about 60%
Target sequence (Q8TCT1 whole entry, looked up): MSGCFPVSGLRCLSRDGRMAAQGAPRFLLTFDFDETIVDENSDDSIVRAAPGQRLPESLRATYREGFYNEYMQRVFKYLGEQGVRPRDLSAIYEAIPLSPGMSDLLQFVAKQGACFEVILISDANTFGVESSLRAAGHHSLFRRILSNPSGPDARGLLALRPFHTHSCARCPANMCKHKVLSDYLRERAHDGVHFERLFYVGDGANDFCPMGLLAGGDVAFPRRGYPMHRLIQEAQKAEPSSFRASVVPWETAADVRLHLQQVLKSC
Mot1 SUMO dose: growth restoration of Mot1-301 yeast on galactose, dose response, SUMO pathway inhibitor project, whole organism, S. cerevisiae, ATP luminescence, cherry-picked samples | shares compounds with SUMO Mot1 rescue | S. cerevisiae Mot1-301 galactose growth, 24 h; -100 = growth of slx-deleted rescue strain | growth activity, percent, % at 42 µM | 2,300 tested, under 10 active | AID 493004, 2010;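 active = Signal drops as the depositor expects, and the fitted half-maximal dose is no more than ten times the top valid tested dose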;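 note: more negative values mean stronger growth rescue toward the control strain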
* hit, by the source's call; ? = inconclusive; / = no result given; + = active, no number.

SMILES	p-CIP stab down	PvdQ acylase	SUMO Mot1 rescue	HDAC3 inhib	JMJD2C inh	PHOSPHO1 block	Mot1 SUMO dose
COC(OC)c1ccc(C#N)c(SCc2ccc(C)cc2)n1	-6	-12	11	6	-2	-10	/
CC[N+](CC)(CC)CCCCOc1ccc2c(c1)C(=O)c1cc(OCCCC[N+](CC)(CC)CC)ccc1-2	-9	0	-13	7	-7	-21	/
Cc1cc(OCC(=O)NC(Cc2ccc(Cl)cc2)C(=O)O)c2c(C)c(C)c(=O)oc2c1 (stereo not drawn)	4	-14	-8	-24	?	3	/
Clc1ccc(SCCOCCN2CCCCC2)cc1	-19	-2	184	/	9	-8	/
O=C(Nc1cccc(C(=O)NC2CCCCC2)c1)c1ccccc1	-1	-6	15	10	8	31	/
COc1ccc(OC)c(NC(=O)CNC(=O)Cn2ccc3ccccc3c2=O)c1	-8	-5	503*	-3	12	-2	0
COc1ccccc1C(c1c(N)n(C)c(=O)n(C)c1=O)C(C)[N+](=O)[O-] (stereo not drawn)	2	/	27	2	-38	43	/
CCOC(=O)N1CCN(C(=O)c2ccccc2-c2ccccc2)CC1	5	-9	436*	-4	4	0	0
O=C(OCC#CCSc1nnc(-c2ccccc2)o1)c1cc2ccccc2o1	11	-10	582*	5	5	0	0
COc1ccc(N2CC(O)=C(c3nc(-c4ccccc4)cs3)C2=N)cc1	5	-26	-10	/	-1	20	/
COc1ccccc1NC(NC(=O)c1ccccn1)C(Cl)(Cl)Cl (stereo not drawn)	-16	-10	-7	-4	2	6	/
CC(C)CNc1ncnc2[nH]ncc12	/	-14	/	/	/	/	/
COc1ccc(N2CCN(C(c3cccs3)C(C)NS(C)(=O)=O)CC2)cc1 (stereo not drawn)	2	-3	379*	-3	3	-1	1
CCOC(=O)C1CCCN(C(=O)c2ccc3nc(-c4cccc(OC)c4)oc3c2)C1 (stereo not drawn)	-1	1	11	4	7	-13	/
Cc1cc(C)n(C(=O)CNC(=O)c2ccc3c(c2)OCCO3)n1	4	-9	601*	1	-9	15	0
Cc1cccc(OCC(=O)Nc2nnc(-c3ccco3)s2)c1	-4	-14	-5	-3	-1	8	/
Cc1cccc(C)c1NC(=O)c1cccc(N2C(=O)C3CCC(C)CC3C2=O)c1 (stereo not drawn)	-14	-24	6	-7	2	/	/
COc1ccc(C2NC(=O)c3ccccc3O2)cc1 (stereo not drawn)	-2	-5	529*	-1	2	/	0
COC(=O)c1cc(NS(=O)(=O)c2ccc(F)cc2)ccc1N1CCOCC1	-4	8	10	-3	11	33	/
COc1ccc(-n2c(SCC(=O)Nc3ccccc3)nc(O)cc2=O)cc1	-8	-6	-17	15	3	37	/
COc1cc(SC)ccc1C(=O)N1CCCCCC1	-1	-19	+	-4	0	-8	0
Clc1ccccc1C(c1ccccc1)(c1ccccc1)n1ccnc1	-1	-12	662*	13	1	-67	-2
On1c(-c2ccccc2Cl)nc2ncccc21	5	-22	498*	5	7	40	0
CC(C)CCCN1CCN=C1Nc1ccccc1	-1	-13	596*	2	-2	10	0
CCOC(=O)c1ccccc1NC(=O)CSc1ccc(-c2ccccn2)nn1	-1	-11	783*	/	1	43	0
COc1ccccc1NS(=O)(=O)c1cc(NC(=O)c2cccs2)ccc1N1CCCCC1	-19	6	-6	0	-3	-3	/
Clc1ccc(-c2cn3cccnc3n2)cc1	0	-20	10	-15	7	2	/
Cc1c(C(=O)N2CCCCC2)c(S(=O)(=O)N2CCc3ccccc32)c(C)n1C	6	5	91	-2	-22	51	/
COc1ccc(OC)c(NC(=O)CN(C)S(=O)(=O)c2ccc(Cl)cc2)c1	20	-13	415*	2	16	30	0
